Compound activity as filed in PubChem.
TEAD-YAP block: TEAD-YAP interaction inhibition; HEK-TIYL cells, TEAD-Gal4/YAP UAS-luciferase luminescence; inhibition, % at 9.12 µM; hit rate 1.4% among 640,000; in the data active = inhibition above about 32%
MITF primary: inhibitors of human MITF | O75030 | AlphaScreen MITF homodimerization, bead proximity signal | inhibition, % at 2.6 µM | hit rate 0.91% among 650,000 | AID 1259374; in the data active = inhibition above about 50%
Target sequence (O75030 whole entry, looked up): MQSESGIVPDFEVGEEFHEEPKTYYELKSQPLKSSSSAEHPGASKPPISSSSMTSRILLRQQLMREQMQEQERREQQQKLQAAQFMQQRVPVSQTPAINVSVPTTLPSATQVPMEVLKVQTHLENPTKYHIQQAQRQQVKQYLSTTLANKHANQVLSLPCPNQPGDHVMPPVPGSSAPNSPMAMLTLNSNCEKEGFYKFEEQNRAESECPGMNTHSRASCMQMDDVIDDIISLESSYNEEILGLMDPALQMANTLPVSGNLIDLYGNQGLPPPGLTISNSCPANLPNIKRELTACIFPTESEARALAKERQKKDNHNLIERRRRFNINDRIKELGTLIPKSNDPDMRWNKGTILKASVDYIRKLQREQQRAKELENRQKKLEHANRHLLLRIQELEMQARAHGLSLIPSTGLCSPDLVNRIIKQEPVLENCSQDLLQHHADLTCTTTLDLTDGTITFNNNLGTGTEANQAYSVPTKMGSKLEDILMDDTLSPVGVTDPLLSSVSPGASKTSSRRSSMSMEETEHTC
GPR151 ag: activators of human GPR151; AID 1508602; hit rate 1% among 650,000; Q8TDV0; PathHunter beta-arrestin GPR151 cells, luminescence; activation, % at 11.2 µM; in the data active = activation above about 4.9%
FBW7 activator: human FBW7 E3 ligase activation, primary screen. Q969H0. AlphaScreen FBW7–phospho-cyclin E peptide binding, activator screen. normalized activity (activation), % at 26.1 µM. hit rate 0.13% among 650,000; in the data active = normalized activity above about 1.9%;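 also: purified mutant Fbw7 with reduced substrate affinity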
GPR151 conf act: confirmation of human GPR151 activators. activation, % at 11.2 µM. 6,700 tested, under 10 active. shares compounds with GPR151 ag. GPR151 PathHunter beta-arrestin cells, luminescence, 90 min; % of EA-reagent control over plate median;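 active = mean percent activation across replicates above the confirmation screen cutoff of 4.91%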
GPR119 counter: GPR119 activation, counter-screen for GPR151 activators; hit rate 0.3% among 6,700; shares compounds with GPR151 ag; AID 1508611; activation, % at 11.2 µM; GPR119 PathHunter beta-arrestin cells, luminescence, 90 min; 0 = compound-well median, 100 = enzyme-acceptor control;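 active = mean percent activation in the counterscreen above 29.09%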;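 also: counterscreen on off-target GPR119 to flag nonselective hits from the GPR151 activator screen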
Hits are given with their value; i = inactive; nt = no result shown; ! = a repeat was not active. Shown are actives, neighbours in structure and some others; about 3.5% of the full set was active somewhere.

SMILES	TEAD-YAP block	MITF primary	GPR151 ag	FBW7 activator	GPR151 conf act	GPR119 counter
CCN1/C(=C/C=C/c2cc[n+](CC)c3ccccc23)C=Cc2ccccc21	i	i	i	i	nt	nt
COc1cc(NC(=O)c2sc3nc4c(cc3c2N)CCCC4)cc(OC)c1OC	i	i	i	i	nt	nt
Cc1nc2nc(C(F)(F)F)[nH]n2c(=O)c1Cc1ccccc1	i	i	8.1	i	i	i
COc1ccc(C(=O)NCC(=O)OCC(=O)NNC(=O)c2ccc([N+](=O)[O-])cc2)cc1	i	i	i	i	nt	nt
Cc1cccc(-n2c(O)c(/C=N/n3cnnc3)c(=O)[nH]c2=O)c1	i	i	5.3	i	i	i
CC(C)[C@@H]1NC(=O)[C@@H]2C[C@H](NCc3cn(C)nc3-c3ccccc3)CN2C1=O	i	i	12.6	i	i	i
Cc1cc(Nc2cc(F)ccc2C)n2nc(C)nc2n1	i	i	7.1	i	i	i
O=C(COC(=O)c1cc(Cl)ccc1O)NC1CC1	i	i	i	i	nt	nt
COCCNc1ccnc2c(-c3cccc(N(C)C)c3)cnn12	i	i	i	i	nt	nt
COc1cccc2cc(C(N)=O)/c(=N/O)oc12	i	i	i	i	nt	nt
O=C(COC(=O)c1ccc(F)c(S(=O)(=O)N2CCOCC2)c1)c1ccc(Cl)cc1	i	i	i	i	nt	nt
O=C(Nc1cc(Oc2ccccc2)cc([N+](=O)[O-])c1)c1cc2nc(-c3ccco3)cc(C(F)(F)F)n2n1	i	i	i	i	nt	nt
COC(=O)c1nnn(-c2nonc2N)c1C(=O)OC	i	i	6.0	i	i	i
CCOc1ccc2nc(N3CCCC(NCCn4nc(C)cc4C)CC3)nc(C)c2c1 (stereo unspecified)	i	i	i	i	nt	nt
Cc1nnc(NC(=O)c2ccc3c(c2)C(=O)N(CC2CCCO2)C3=O)s1 (stereo unspecified)	i	i	6.9	i	i	i
O=C1CCCN1CCCNc1nc(Nc2ccc(N3CCOCC3)cc2)nc2c1ncn2CCN1CCCC1=O	i	i	11	i	i	i
CN1CCC(=NNC(=O)c2ccccc2)CC1	i	i	i	i	nt	nt
Cc1ccc(C(C)C)c(OCC(=O)N/N=C2\CCCC(=O)C2)c1	i	i	i	i	nt	nt
COc1ccc(C(NC(C)=O)c2cc(Cl)c3cccnc3c2O)cc1 (stereo unspecified)	84	62	5.1	i	i	i
COC(=O)c1ccc(C2C(C(=O)OCCc3ccccc3)=C(C)NC3=C2C(=O)CC(C)(C)C3)cc1 (stereo unspecified)	i	i	i	i	nt	nt
Cc1oc(C(=O)O)cc1CSCc1ccoc1C(=O)O	i	i	6.1	i	i	i
CCNc1nc(OC(C(F)(F)F)C(F)(F)F)nc(N2CCCCC2)n1	i	i	6.0	i	i	i
COc1ccc(C2CC(c3ccc(OC(F)F)cc3)n3ncnc3N2)cc1 (stereo unspecified)	i	i	7.4	i	i	i
Cc1cc(N(C)C)nc(NCCNC(=O)/C=C/c2ccccc2)n1	i	i	5.7	i	i	i
COc1cc(Nc2ccnc(Nc3cccc(N(C)C)c3)n2)cc(OC)c1OC	i	i	i	i	nt	nt
SMILES	TEAD-YAP block	MITF primary	GPR151 ag	FBW7 activator	GPR151 conf act	GPR119 counter
COCCN(C(=O)Cc1ccc(F)cc1)C1CCN(Cc2ccncc2)CC1	i	i	6.6	i	i	i
COc1ccc(-n2c(SCC(=O)Nc3nccs3)nc3c(sc(=S)n3-c3ccc(Cl)c(C)c3)c2=O)cc1	i	i	i	i	nt	nt
CNC(=O)c1c(NC(=O)c2ccc(N(C)C)cc2)sc2c1CCC2	i	i	i	i	nt	nt
CCC1(CC)C(=O)C(C)(C)C(=O)OC1C#Cc1ccccc1 (stereo unspecified)	i	i	i	i	nt	nt
COc1ccc2ccccc2c1/C=C1\SC(=S)NC1=O	i	i	i	i	nt	nt
CNS(=O)(=O)c1cccc(C(=O)OCC(=O)c2ccc(Cl)s2)c1	i	i	i	i	nt	nt
CC(=O)c1cccc(OCCCN2CCCCC2)c1	i	i	i	i	nt	nt
COc1cc(-n2c(-c3ccncc3)n[nH]c2=S)c(OC)cc1Cl	i	i	i	i	nt	nt
CCOc1cc(/C=N/Nc2ccc(S(=O)(=O)O)cc2)ccc1O	i	i	i	i	nt	nt
Cc1cc(N2CCCCC2)nc2ccc(NC(=O)c3cccc([N+](=O)[O-])c3)cc12	i	i	16.9	i	i	i
COc1ccc2c(c1)c(CC(=O)Nc1nnc(C)o1)c(C)n2C(=O)c1ccc(Cl)cc1	i	i	5.7	i	i	i
CC(NC(=O)c1ccc2c(c1)OCO2)C1CCCO1 (stereo unspecified)	i	i	5.5	i	i	i
COc1cccc(C2=Nn3c(nnc3-c3ccccc3O)SC2)c1	i	i	i	i	nt	nt
Cn1c(=O)c2c(nc(Cl)n2Cc2ccc(Cl)cc2)n(C)c1=O	i	i	10	i	i	i
COc1cc(-c2cnc3c(Nc4ccc5[nH]ccc5c4)nccn23)cc(OC)c1OC	i	i	i	i	nt	nt
COc1cc(OC)cc(-c2nc(=S)[nH][nH]2)c1	i	i	6.8	i	i	i
Clc1cc(NCCN2CCOCC2)ncn1	i	i	5.7!	i	i	i
O=C(c1cnc2scc(-c3ccccc3Cl)n2c1=O)N1CCC(O)C1 (stereo unspecified)	i	i	i	i	nt	nt
O=C(Cn1nnc(-c2ccc(CN3CCCCC3)cc2)n1)Nc1ccccc1Cl	i	i	i	i	nt	nt
O=C(O)COc1ccccc1/C=N/Nc1nc2ccccc2s1	i	i	i	i	nt	nt
Cc1ccc(C)c(OCCOCCNC(C)(C)C)c1	i	i	i	i	nt	nt
NC(=O)CC(c1ccccc1)c1ccc2c(c1)OCO2 (stereo unspecified)	i	i	6.4	i	i	i
c1ccc(-c2ccccc2OCCCCN2CCNCC2)cc1	i	i	i	i	nt	nt
CCCC(=O)N1c2ccccc2NC2=C(C(=O)CCC2)C1c1ccc(N(C)C)cc1 (stereo unspecified)	i	i	i	i	nt	nt
COc1cccc(CN2CCN(C(=O)CCC3(C)CCC(=O)N3)CC2=O)c1 (stereo unspecified)	i	i	7.8	i	i	i
SMILES	TEAD-YAP block	MITF primary	GPR151 ag	FBW7 activator	GPR151 conf act	GPR119 counter
CCOc1cccc2c1OC(c1ccccc1Cl)N1N=C(c3ccc(C)o3)CC21 (stereo unspecified)	i	i	i	i	nt	nt
Cn1c(=O)c2c(NC(=O)c3c(F)cccc3F)ccnc2n(C)c1=O	i	i	10	i	i	i
C/C(=N\Nc1ccccc1)c1no[n+]([O-])c1C	i	i	6.1	i	i	i
Cn1c2c(c(=O)n(C)c1=O)C(c1cccc(F)c1)C1=C(CC(C)(C)CC1=O)N2 (stereo unspecified)	i	i	18.4	i	i	i
CNC(=O)CCC(=O)N1CCOc2ccc(Cl)cc21	i	i	7.2	i	i	i
CC(C)(C)CN1CCN(Cc2ccc3cccc(F)c3n2)CC1CCO (stereo unspecified)	i	i	7.2	i	i	i
COc1ccc([N+](=O)[O-])cc1NC(=O)c1sc2ncnc(N3CCC(C)CC3)c2c1C	i	i	13	i	i	i
Cc1ccc(CN2CCN(C(=O)C3CCC3)CC2)cc1	i	i	5.0	i	i	i
